Assay [1] has as its target Bile acid receptor (Homo sapiens) (UniProt Q96RI1). Kind of assay: ATG_IR1_CIS: Attagene CIS-FACTORIAL HepG2 Assay for human Nuclear Receptor Subfamily 1 Group H Member 4 (NR1H4), IR1 submotif (AID 2282946). Particulars: IR1 reporter transcription, actives raise or lower the signal. A digest of the protocol: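 Transient MRTU transfection, HepG2; 24 h dosing; RNA → RT-PCR → 6-FAM primer extension → HpaI digest → capillary electrophoresis fluorescence. Gain/loss of signal fitted relative to DMSO.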

Assay [2] can be described thus: ATG_GRE_CIS: Attagene CIS-FACTORIAL HepG2 Assay for human Glucocorticoid Response Elements (GRE) (AID 2282947). Particulars: HepG2 GRE cis-reporter, Attagene multiplex mRNA; actives raise or lower the signal. A digest of the protocol:
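HepG2 cells transiently transfected with multiple cis-promoter reporter units measure endogenous TF activity; 24 h compound exposure. Reporter mRNA quantified by RT-PCR, FAM labelling, HpaI digestion and capillary electrophoresis; bidirectional fit vs DMSO baseline.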

Assay [3] is described as follows: ATG_ISRE_CIS: Attagene CIS-FACTORIAL HepG2 Assay for human Interferon Regulatory Factor 1 (IRF1) binding to an Interferon-Stimulated Response Element (ISRE) (AID 2282948). Particulars: HepG2 ISRE cis-reporter (Attagene), mRNA transcription readout; actives raise or lower the signal. The gist of the method:
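Transiently transfected HepG2 cells carrying cis-element reporter units, dosed 24 hours. Reporter mRNA quantified by RT-PCR, fluorescent primer extension, HpaI digestion and capillary electrophoresis. Bidirectional fitting relative to DMSO.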

In assay [4] the target is Hypoxia-inducible factor 1-alpha (Homo sapiens) (UniProt Q16665). Kind of assay: ATG_HIF1a_CIS: Attagene CIS-FACTORIAL HepG2 Assay for human Hypoxia Inducible Factor 1 (HIF1A) (AID 2282951). Particulars: HepG2 Attagene cis-factorial HIF1a reporter transcription; actives raise or lower the signal. The gist of the method: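 Transient MRTU transfection of human HepG2 liver cells, 24 h compound treatment, then total RNA isolation, oligo(dT) reverse transcription, PCR amplification, fluorescent labelling and capillary electrophoresis of reporter fragments. Gain or loss relative to DMSO.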
Sequence of Hypoxia-inducible factor 1-alpha (Homo sapiens) (Q16665 whole entry, looked up, the tested form may be a part): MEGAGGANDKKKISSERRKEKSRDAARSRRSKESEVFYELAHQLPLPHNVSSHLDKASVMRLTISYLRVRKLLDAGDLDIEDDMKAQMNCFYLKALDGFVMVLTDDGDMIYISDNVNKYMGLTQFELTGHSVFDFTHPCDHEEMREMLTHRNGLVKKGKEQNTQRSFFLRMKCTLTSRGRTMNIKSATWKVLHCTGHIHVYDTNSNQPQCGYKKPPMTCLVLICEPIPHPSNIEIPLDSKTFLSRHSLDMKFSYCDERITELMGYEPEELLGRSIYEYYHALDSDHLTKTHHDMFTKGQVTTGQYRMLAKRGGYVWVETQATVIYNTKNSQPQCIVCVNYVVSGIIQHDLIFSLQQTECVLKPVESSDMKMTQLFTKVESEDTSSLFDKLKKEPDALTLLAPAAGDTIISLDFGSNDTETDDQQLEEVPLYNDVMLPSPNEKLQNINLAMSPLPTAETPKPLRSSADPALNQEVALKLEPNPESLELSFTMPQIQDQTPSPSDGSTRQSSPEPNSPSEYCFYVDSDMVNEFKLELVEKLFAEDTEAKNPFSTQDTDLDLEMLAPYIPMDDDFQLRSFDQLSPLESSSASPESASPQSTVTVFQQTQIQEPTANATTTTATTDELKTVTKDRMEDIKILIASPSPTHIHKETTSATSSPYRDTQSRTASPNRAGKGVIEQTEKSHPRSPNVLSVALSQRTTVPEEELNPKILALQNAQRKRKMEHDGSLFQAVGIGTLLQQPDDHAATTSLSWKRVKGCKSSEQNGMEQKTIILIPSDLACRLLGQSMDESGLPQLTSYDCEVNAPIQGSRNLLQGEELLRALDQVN

The target in assay [5] is Hepatocyte nuclear factor 6 (Homo sapiens) (UniProt Q9UBC0). Put plainly: ATG_HNF6_CIS: Attagene CIS-FACTORIAL HepG2 Assay for human Hepatocyte Nuclear Factor 6 (HNF6) (AID 2282952). Particulars: HepG2 Attagene cis-factorial HNF6 reporter transcription; actives raise or lower the signal. A digest of the protocol:
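Cells are HepG2 carrying transiently transfected cis-promoter reporter units. Treatment lasts 24 h, after which reporter transcripts are reverse-transcribed, amplified, FAM-labelled and sized by capillary electrophoresis. DMSO serves as baseline.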

A short description of assay [6]: ATG_MRE_CIS: Attagene CIS-FACTORIAL HepG2 Assay for human Metal Responsive Element (MRE) (AID 2282954). Particulars: HepG2 MRE cis-reporter transcription, Attagene multiplex; actives raise or lower the signal. A digest of the protocol: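 HepG2 cells transiently transfected with multiple cis-element reporter units measure endogenous MTF1-driven transcription. After 24 h compound exposure, reporter mRNA is quantified by RT-PCR with 6-FAM labelling, HpaI digestion and capillary electrophoresis; bidirectional fits versus DMSO.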

Assay [7] has as its target Paired box protein Pax-6 (Homo sapiens) (UniProt P26367). Put plainly: ATG_Pax6_CIS: Attagene CIS-FACTORIAL HepG2 Assay for human Paired Box 6 (PAX6) (AID 2282956). Particulars: HepG2 CIS-FACTORIAL PAX6 reporter transcription, RNA readout; actives raise or lower the signal. The gist of the method:
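HepG2 cells transiently transfected with cis-promoter-driven multiplexed reporter units sensing endogenous transcription factor activity; 24 h chemical exposure. Reporter mRNA quantified by RT-PCR, 6-FAM labelling, HpaI digestion and capillary electrophoresis; bidirectional fit versus DMSO baseline.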

Assay [8] can be described thus: ATG_PXRE_CIS: Attagene CIS-FACTORIAL HepG2 Assay for human Pregnane X Receptor Element (PXRE) (AID 2282957). As to conditions: HepG2 Attagene CIS-FACTORIAL PXRE reporter, mRNA; actives raise or lower the signal. A digest of the protocol: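 Multiplexed cis-reporter assay in transiently transfected human HepG2 cells; 24 h chemical exposure. Reporter transcripts quantified by RT-PCR with fluorescent labeling and capillary electrophoresis.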

Assay [9] in a line: ATG_RORE_CIS: Attagene CIS-FACTORIAL HepG2 Assay for human RAR-related Orphan Receptor Element (RORE) (AID 2282959). Particulars: HepG2 Attagene cis-factorial RORE reporter, mRNA; actives raise or lower the signal. A digest of the protocol: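 Transient MRTU transfection of human HepG2 liver cells (FuGene 6); 24 h compound exposure; TriZol RNA, oligo(dT) RT, PCR, FAM labeling, HpaI cut, CE fragment analysis. DMSO = negative control/baseline.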

Assay [10] can be described thus: ATG_Sox_CIS: Attagene CIS-FACTORIAL HepG2 Assay for human SRY-box transcription factor (SOX) (AID 2282960). As to conditions: HepG2 Attagene cis-factorial SOX reporter, mRNA; actives raise or lower the signal. The gist of the method: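 Endogenous factor activity in human liver HepG2 cells carrying transfected cis-regulated reporter units. RNA taken 24 h post-dose, reverse-transcribed, PCR-amplified and sized by capillary electrophoresis. Gain or loss of signal fitted relative to DMSO.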

The target in assay [11] is Transcription factor Sp1 (Homo sapiens) (UniProt P08047). Kind of assay: ATG_Sp1_CIS: Attagene CIS-FACTORIAL HepG2 Assay for human Specificity Protein 1 (Sp1) (AID 2282961). Particulars: HepG2 Sp1 cis-reporter transcription, actives raise or lower the signal. A digest of the protocol: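 Transient MRTU-transfected HepG2, 24 h compound exposure. Total RNA → oligo(dT) RT → PCR of reporter → 6-FAM primer extension → HpaI digest → CE. Endpoint fitted both directions vs DMSO.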
Sequence of Transcription factor Sp1 (Homo sapiens) (P08047 whole entry, looked up): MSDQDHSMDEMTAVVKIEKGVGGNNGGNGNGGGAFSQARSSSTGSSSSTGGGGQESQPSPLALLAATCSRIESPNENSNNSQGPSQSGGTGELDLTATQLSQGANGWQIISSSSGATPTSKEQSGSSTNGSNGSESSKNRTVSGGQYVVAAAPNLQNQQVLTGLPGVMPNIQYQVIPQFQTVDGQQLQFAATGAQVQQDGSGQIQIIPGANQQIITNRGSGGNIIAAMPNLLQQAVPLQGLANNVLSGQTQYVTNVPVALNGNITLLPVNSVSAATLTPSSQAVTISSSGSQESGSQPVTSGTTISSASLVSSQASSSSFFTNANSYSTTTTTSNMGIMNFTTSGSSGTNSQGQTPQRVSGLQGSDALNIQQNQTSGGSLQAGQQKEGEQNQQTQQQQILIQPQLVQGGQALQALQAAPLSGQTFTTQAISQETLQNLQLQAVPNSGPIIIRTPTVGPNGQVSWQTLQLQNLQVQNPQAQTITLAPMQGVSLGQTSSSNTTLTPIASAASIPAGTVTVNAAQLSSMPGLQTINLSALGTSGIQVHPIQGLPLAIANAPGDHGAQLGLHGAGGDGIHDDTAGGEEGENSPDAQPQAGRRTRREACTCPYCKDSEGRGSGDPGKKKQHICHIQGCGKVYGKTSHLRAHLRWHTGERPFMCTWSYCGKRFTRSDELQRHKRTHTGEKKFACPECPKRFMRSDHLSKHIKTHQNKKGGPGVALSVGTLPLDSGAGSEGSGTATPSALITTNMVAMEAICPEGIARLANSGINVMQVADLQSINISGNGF

Assay [12] can be described thus: ATG_SREBP_CIS: Attagene CIS-FACTORIAL HepG2 Assay for human Sterol Regulatory Element Binding (SREBP) (AID 2282962). As to conditions: HepG2 Attagene cis-factorial SREBP reporter, mRNA; actives raise or lower the signal. A digest of the protocol:
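HepG2 cells transiently transfected with multiplexed cis-promoter reporter units sensing endogenous transcription factors; reporter mRNA measured 24 h after dosing by RT-PCR, 6-FAM labeling, HpaI digestion and capillary electrophoresis. Bidirectional fit versus DMSO.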

Assay [13] can be described thus: ATG_TA_CIS: Attagene CIS-FACTORIAL HepG2 Assay for human TA Basal Promoter (AID 2282964). Particulars: HepG2 Attagene CIS-factorial TA basal promoter reporter; actives raise or lower the signal. A digest of the protocol: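 Transfected HepG2, 24 h compound exposure; RNA → RT-PCR → FAM primer extension → HpaI cut → CE fluorescence. Gain/loss-of-signal fitted against DMSO negative control. Background-control readout.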

Assay [14] is described as follows: ATG_TCF_b_cat_CIS: Attagene CIS-FACTORIAL HepG2 Assay for human T-Cell-Factor with beta-catenin (TCF/b-cat) (AID 2282965). Particulars: HepG2 TCF/beta-catenin cis-reporter transcription, actives raise or lower the signal. The gist of the method:
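In this cis-format system, transfected HepG2 cells report endogenous transcription factor activity. Readout after 24 h exposure is reporter transcript abundance from RT-PCR and capillary electrophoresis, analysed for gain or loss of signal versus DMSO.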

Assay [15] is described as follows: ATG_M_32_CIS: Attagene CIS-FACTORIAL HepG2 Assay for M32 Transcription Factor (Internal Marker) (AID 2282949).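 Further: background control marker of the multiplexed CIS panel rather than a real target.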 Particulars: HepG2 Attagene cis-factorial M32 reporter, mRNA; actives raise or lower the signal. The gist of the method: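 Following 24 h chemical exposure of HepG2 cells transiently expressing cis-promoter reporter constructs, reporter transcript levels were determined by RT-PCR with fluorescent labelling and capillary electrophoresis, then fitted bidirectionally against DMSO.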

The nature of assay [16]: ATG_M_06_CIS: Attagene CIS-FACTORIAL HepG2 Assay for M06 Transcription Factor (Internal Marker) (AID 2282950). Particulars: HepG2 Attagene CIS-FACTORIAL M06 internal marker reporter; actives raise or lower the signal. A digest of the protocol:
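Terse: HepG2, transient MRTU transfection (FuGene 6), 24 h dosing; total RNA, oligo(dT) RT, PCR, FAM label, HpaI cut, capillary electrophoresis; bidirectional fit vs DMSO baseline; background-control endpoint.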

Assay [17] addresses Heat shock factor protein 1 (Homo sapiens) (UniProt Q00613). Kind of assay: ATG_HSE_CIS: Attagene CIS-FACTORIAL HepG2 Assay for human Heat Shock Transcription Factor 1 (HSE) (AID 2282953). Particulars: HepG2 HSE cis-reporter, Attagene RNA transcription; actives raise or lower the signal. A digest of the protocol: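 Read-out: fluorescence of reporter-specific RT-PCR fragments separated by capillary electrophoresis. HepG2 carrying transfected cis-element reporter units; 24 h dosing; activity fitted in both directions relative to DMSO baseline.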

Assay [18] can be described thus: ATG_PPRE_CIS: Attagene CIS-FACTORIAL HepG2 Assay for human Peroxisome Proliferator-activated Response Element (PPRE) (AID 2282958). As to conditions: HepG2 PPRE cis-element reporter, Attagene transcription factor profiling; actives raise or lower the signal. A digest of the protocol: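 HepG2, transient MRTU transfection (cis promoter elements, endogenous TFs). 24 h dosing. RNA → oligo(dT) RT → PCR → 6-FAM primer extension → HpaI digest → CE. Bidirectional fit vs DMSO.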

Assay [19] addresses Signal transducer and activator of transcription 3 (Homo sapiens) (UniProt P40763). Put plainly: ATG_STAT3_CIS: Attagene CIS-FACTORIAL HepG2 Assay for human Signal Transducer and Activator of Transcription 3 (STAT3) (AID 2282963). Particulars: HepG2, Attagene cis-factorial STAT3 reporter transcription; actives raise or lower the signal. A digest of the protocol:
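HepG2 cells transiently transfected with cis-element-driven multiple reporter transcription units; after 24 h chemical exposure, reporter mRNA measured by RT-PCR, 6-FAM primer-extension labelling, HpaI digestion and capillary electrophoresis. Bidirectional fitting versus DMSO baseline.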

Assay [20] can be described thus: ATG_PBREM_CIS: Attagene CIS-FACTORIAL HepG2 Assay for human Phenobarbital-responsive Enhancer Module (PBREM) (AID 2282955). Particulars: HepG2 PBREM cis-reporter, Attagene multiplexed transcription; actives raise or lower the signal. A digest of the protocol:
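Endogenous transcription factors in human liver HepG2 cells drive a PBREM cis-element reporter, whose transcript level after 24 h treatment is quantified by RT-PCR with capillary electrophoresis; activity fitted in both directions against DMSO.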

Each structure is given as a SMILES string. Calls of active or inactive are those of the source. How the source made its calls: active means hit-call score of the fitted dose curve at least 0.9, where 1 is the maximum; inactive means score below 0.9.

Drawing on PubChem BioAssay (EPA / NIEHS), this text covers outcome and AC50 for 4 molecules.

In general, AC50 refers to the concentration giving half of the maximal activity seen.

Sequence of Paired box protein Pax-6 (Homo sapiens) (P26367 whole entry, looked up): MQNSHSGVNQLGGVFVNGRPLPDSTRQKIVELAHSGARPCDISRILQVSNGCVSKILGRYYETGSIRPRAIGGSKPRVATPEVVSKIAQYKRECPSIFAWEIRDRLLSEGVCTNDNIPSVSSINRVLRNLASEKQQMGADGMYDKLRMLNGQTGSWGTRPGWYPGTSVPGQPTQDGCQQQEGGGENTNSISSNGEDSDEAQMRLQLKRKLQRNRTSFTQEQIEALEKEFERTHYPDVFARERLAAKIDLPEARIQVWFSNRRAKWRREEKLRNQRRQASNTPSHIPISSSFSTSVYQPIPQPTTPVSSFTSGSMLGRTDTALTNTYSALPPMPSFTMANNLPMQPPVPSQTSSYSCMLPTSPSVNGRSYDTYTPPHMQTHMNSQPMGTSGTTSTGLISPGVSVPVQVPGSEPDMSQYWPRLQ
Sequence of Heat shock factor protein 1 (Homo sapiens) (Q00613 whole entry, looked up, the tested form may be a part): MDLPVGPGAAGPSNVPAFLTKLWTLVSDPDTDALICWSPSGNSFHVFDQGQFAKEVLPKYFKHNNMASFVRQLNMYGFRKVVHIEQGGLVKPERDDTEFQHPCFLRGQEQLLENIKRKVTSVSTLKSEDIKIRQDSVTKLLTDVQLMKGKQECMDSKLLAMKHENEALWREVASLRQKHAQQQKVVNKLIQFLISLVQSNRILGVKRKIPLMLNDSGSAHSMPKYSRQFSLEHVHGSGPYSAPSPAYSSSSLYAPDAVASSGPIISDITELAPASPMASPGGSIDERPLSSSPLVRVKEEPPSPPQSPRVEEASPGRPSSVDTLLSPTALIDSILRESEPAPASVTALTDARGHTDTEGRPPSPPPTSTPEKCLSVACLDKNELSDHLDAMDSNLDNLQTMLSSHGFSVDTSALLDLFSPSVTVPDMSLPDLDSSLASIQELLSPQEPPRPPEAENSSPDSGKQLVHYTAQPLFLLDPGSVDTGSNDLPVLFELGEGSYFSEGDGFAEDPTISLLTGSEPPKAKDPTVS
Sequence of Signal transducer and activator of transcription 3 (Homo sapiens) (P40763 whole entry, looked up): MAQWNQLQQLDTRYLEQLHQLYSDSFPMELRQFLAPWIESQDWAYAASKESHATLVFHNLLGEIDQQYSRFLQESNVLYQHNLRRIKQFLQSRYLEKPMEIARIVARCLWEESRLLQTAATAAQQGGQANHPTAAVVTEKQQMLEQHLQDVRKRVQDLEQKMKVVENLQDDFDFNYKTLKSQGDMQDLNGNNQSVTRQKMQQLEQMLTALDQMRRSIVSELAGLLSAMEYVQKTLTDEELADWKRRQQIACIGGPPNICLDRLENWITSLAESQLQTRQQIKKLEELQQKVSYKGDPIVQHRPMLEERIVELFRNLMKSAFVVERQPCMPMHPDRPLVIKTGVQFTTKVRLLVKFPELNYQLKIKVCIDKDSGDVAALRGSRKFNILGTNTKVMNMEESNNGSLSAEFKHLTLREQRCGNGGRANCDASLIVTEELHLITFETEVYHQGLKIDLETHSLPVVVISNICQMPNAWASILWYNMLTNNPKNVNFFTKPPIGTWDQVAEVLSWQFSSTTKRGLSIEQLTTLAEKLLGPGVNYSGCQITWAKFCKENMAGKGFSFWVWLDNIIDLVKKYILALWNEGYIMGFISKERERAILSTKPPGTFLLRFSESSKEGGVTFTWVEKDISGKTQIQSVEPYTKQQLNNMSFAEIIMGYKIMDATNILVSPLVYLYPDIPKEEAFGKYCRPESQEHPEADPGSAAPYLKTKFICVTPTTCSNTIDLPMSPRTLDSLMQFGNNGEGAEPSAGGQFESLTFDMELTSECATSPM
Sequence of Hepatocyte nuclear factor 6 (Homo sapiens) (Q9UBC0 whole entry, looked up): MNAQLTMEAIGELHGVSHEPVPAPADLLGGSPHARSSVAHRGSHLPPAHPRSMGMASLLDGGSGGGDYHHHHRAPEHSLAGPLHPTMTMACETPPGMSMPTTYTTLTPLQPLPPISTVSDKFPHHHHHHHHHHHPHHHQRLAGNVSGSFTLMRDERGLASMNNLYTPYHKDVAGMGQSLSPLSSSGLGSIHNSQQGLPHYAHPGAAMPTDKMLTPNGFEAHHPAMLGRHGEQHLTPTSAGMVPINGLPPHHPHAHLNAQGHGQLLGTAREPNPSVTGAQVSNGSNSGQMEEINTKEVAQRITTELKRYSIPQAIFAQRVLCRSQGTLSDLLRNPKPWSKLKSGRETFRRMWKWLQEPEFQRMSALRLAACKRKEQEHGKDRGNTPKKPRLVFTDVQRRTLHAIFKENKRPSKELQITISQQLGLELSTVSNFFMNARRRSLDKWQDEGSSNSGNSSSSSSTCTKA
Sequence of Bile acid receptor (Homo sapiens) (Q96RI1 whole entry, looked up): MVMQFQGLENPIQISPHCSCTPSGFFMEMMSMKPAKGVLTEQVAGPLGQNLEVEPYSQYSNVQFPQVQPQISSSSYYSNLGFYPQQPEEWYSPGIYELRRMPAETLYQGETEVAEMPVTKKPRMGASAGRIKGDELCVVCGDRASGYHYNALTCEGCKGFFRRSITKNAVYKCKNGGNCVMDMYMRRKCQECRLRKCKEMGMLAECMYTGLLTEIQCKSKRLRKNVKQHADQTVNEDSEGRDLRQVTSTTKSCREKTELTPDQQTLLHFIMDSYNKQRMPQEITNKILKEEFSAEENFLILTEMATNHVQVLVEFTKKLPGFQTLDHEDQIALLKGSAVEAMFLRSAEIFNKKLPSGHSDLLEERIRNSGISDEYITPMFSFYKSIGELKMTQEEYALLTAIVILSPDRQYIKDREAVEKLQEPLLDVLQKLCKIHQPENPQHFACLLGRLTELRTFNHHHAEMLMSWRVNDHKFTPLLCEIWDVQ

`CC1C2CC(CC2C2CCCC(O)C2)C1(C)C` (stereo not drawn): the call in assay [1], in assay [2], in assay [3], in assay [4], in assay [5] and in [6] was inactive. For the same molecule, the outcome in assay [7], in assay [9], in [10], in [11], in assay [12] and in assay [13] was inactive. Further, the call in [14] was inactive. The AC50 in [8] was 3.04 µM (active).

As to `CCCC(C)=O`, the call in [1], in [2], in assay [15], in assay [16], in assay [4] and in assay [5] was inactive. In addition, the result in assay [17], in assay [6], in assay [7], in assay [8], in [18] and in assay [9] was inactive. Further, the molecule was classed as inactive in assay [10], in assay [11], in [12], in assay [19], in assay [13] and in [14].

Turning to `NC1CCCCC1N` (stereo not drawn), the molecule was classed as inactive in assay [1], in assay [2], in assay [16], in [4], in [5] and in [17]. Further, the call in [6], in [20], in [7], in assay [8], in [9] and in [10] was inactive. Besides, the call in [11], in assay [12], in [19], in assay [13] and in assay [14] was inactive.

In the case of `CCOC(=O)COC(=O)c1cc(Oc2ccc(C(F)(F)F)cc2Cl)ccc1[N+](=O)[O-]`, the result in assay [1], in assay [3], in [15], in assay [16], in assay [4] and in assay [5] was inactive. Also, the molecule was classed as inactive in assay [17], in [6], in assay [20], in assay [7], in [10] and in assay [11]. The call in assay [12], in [19], in [13] and in assay [14] was inactive. Moreover, the AC50 in assay [8] was 9.9 µM (active); in assay [18] it was 12.4 µM (active); in assay [9], 34.3 µM (active).
